# HSF-1 act: increases HSF-1 driven luciferase reporter signal; NIH3T3-HGL HSF-1 luciferase reporter, MG132, 8 h; 100% = twice DMSO control signal; activation, % at 9 µM; 300,000 tested, 1.7% active; AID 504408;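 active = mean replicate activation of at least 50% with a set share of replicates each reaching 50%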;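 note: 0% = median of the neutral control wells and 100% = twice that signal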
# TWEAK-Fn14 inh: inhibitors of TWEAK-Fn14 interaction signaling; 360,000 tested, 2% active; TWEAK-stimulated Fn14 reporter cells, luciferase luminescence, 8 h; inhibition, % at 10 µM; in the data active = inhibition above about 50%
# TROY signal inh: blocks TROY-dependent signaling in reporter cells; Q293 LMP1-TROYcd NF-kB luciferase reporter, 4 h; inhibition, % at 10 µM; 360,000 tested, 0.98% active;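 active = compounds whose plate-normalised and pattern-corrected inhibition of the luciferase reporter signal at the single screening dose is 50% or more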
# HSF1 inh: HSF1 inhibition | NIH3T3-HGL HSE-luciferase, MG132-induced, luminescence 8 h; active compounds read low | activity change, negative = inhibition, % at 7.5 µM (by protocol) | 300,000 tested, 0.77% active | AID 2098;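 active = more than half of replicate wells show activity change below -50%, luminescence cut by over half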;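 note: luciferase reports HSF-1 transcriptional activity via heat shock element; 0% = median of DMSO wells and -100% = zero luminescence signal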
# LGR2 inh: blocks bursicon-induced cAMP signaling via Drosophila LGR2; HEK293 LGR2, CRE-luciferase, bursicon-stimulated, 4 h; inhibition, % at 9.99 µM; 380,000 tested, 0.35% active; AID 720647;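 active = drop in luminescence signal, shown as inhibition above about 50% in the replicate tests, limit read from the data, passing the limit was not always enough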;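 note: agonist challenge used bursicon conditioned medium at about half maximal strength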
# EBV LMP1 NFkB: inhibitors of Epstein-Barr LMP1-induced NF-kappaB reporter | LMP1-induced NF-kappaB luciferase reporter cells, luminescence | inhibition, % at 12.5 µM | 350,000 tested, 0.69% active; in the data active = inhibition above about 41%;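 note: 0% = neutral control wells and 100% = reference inhibitor control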
# * = called active by the depositor; nt = no result given. Only some compounds are listed: those with a hit (about 3.6% of all), similar ones and a draw of the others.
SMILES,HSF-1 act,TWEAK-Fn14 inh,TROY signal inh,HSF1 inh,LGR2 inh,EBV LMP1 NFkB
CC1CC(C)CN(C(=O)/C=C/c2ccc([N+](=O)[O-])s2)C1 (stereo unspecified),75*,35,13,61,25,-96
CS(=O)(=O)Nc1ccc2c(c1)[C@@H]1C[C@@H](CC(=O)NCc3ccccc3F)O[C@@H](CO)[C@@H]1O2,nt,nt,nt,nt,-11,nt
O=C(C[C@H]1CC[C@H](NC(=O)Nc2ccccc2F)[C@@H](CO)O1)NCc1ccc(F)cc1,nt,nt,nt,nt,-4,nt
Nc1ccccc1SC1CC(=O)N(c2ccccc2Cl)C1=O (stereo unspecified),17,14,-1,4,6,47*
O=C(O)CCCN1C(=O)/C(=C\c2ccccc2OCc2ccccc2)SC1=S,2,-6,56*,-4,11,4
C[C@@H]1CN([C@H](C)CO)C(=O)c2cc(NS(=O)(=O)c3cn(C)cn3)ccc2O[C@@H](C)CCCCO[C@@H]1CN(C)CC1CCCCC1,nt,nt,nt,nt,32,nt
O=C(c1ccccn1)N1C[C@H]2[C@@H](c3ccccc31)[C@@H](CO)N2C(=O)Cc1ccccc1,nt,nt,nt,nt,-5,nt
O=C(NC(=S)Nc1cccc(Cl)c1N1CCCCC1)c1ccc2c(c1)OCCO2,-66,71*,70*,-58*,-15,-9
N/C(=N\OC(=O)Nc1ccccc1)c1ncc([N+](=O)[O-])s1,65*,25,-18,40,-24,-32
COC(=O)C1=C(C(=O)OC)[C@@H]2N(Cc3ccccc3)c3ccccc3[C@@]23C[C@@H](C(=O)OC)N(C(C)=O)C3=N1,-6,17,10,0,24,1
CC(=O)c1c(C)[nH]c(C(=O)Nc2nc(C)cs2)c1C,7,94*,65*,21,nt,71*
O=C(Cc1ccc([N+](=O)[O-])cc1)OCc1c(F)cccc1Cl,56*,-12,-44,39,-8,2
NC(=O)c1cccc(-c2coc3c(C(=O)NCCc4ccccc4)cccc23)c1,nt,41,-12,nt,nt,nt
c1ccc2c(c1)CCN(c1nc3cc4c(cc3s1)OCO4)C2,-18,58*,2,3,nt,-72
O=S(=O)(c1cccc(NC(=S)N2CCN(c3cccc(Cl)c3)CC2)c1)C(F)F,26,83*,26,9,14,15
CC(O)(c1ccc(F)c(F)c1)c1nc(-c2cnc3ccccc3c2)cs1 (stereo unspecified),nt,55*,30,nt,14,nt
Fc1ccc(NC(=S)Nc2ccc(Cl)cc2)cc1,2,-27,-29,16,-18,-3
CO[C@H]1CN(C)C(=O)c2cc(NC(=O)NC3CCCCC3)ccc2OC[C@@H](C)N(CCc2ccccc2)C[C@H]1C,nt,nt,nt,nt,-1,nt
COc1ccc(-c2cc(C(=O)Nc3ccc(S(=O)(=O)Nc4ncccn4)cc3)c3ccccc3n2)cc1,21,-24,-18,11,-2,2
C[C@H]1CN([C@@H](C)CO)C(=O)c2c(c3ccccc3n2C)-c2ccccc2CO[C@H]1CN(C)C(=O)CCN(C)C,nt,nt,nt,nt,15,nt
Cc1cc(=O)oc2cc(OCC#N)ccc12,-66,-4,-27,-56*,15,-5
CN(C)CCNc1ccc(CO)c2sc3ccc(O)cc3c(=O)c12,nt,-90,-53,nt,nt,49*
COc1cccc(/C=N/n2c(C3CCCCC3)n[nH]c2=S)c1,4,52*,32,-3,1,1
CC(C)N1C(=O)CN(C2CCCCCC2)C(=O)C1c1ccccc1F (stereo unspecified),-64,-19,-58,-56*,-31,-3
CC(=O)N1CCN(C2c3cccc4cccc(c34)C2NS(=O)(=O)c2ccccc2)CC1 (stereo unspecified),22,-2,7,16,nt,-3
SMILES,HSF-1 act,TWEAK-Fn14 inh,TROY signal inh,HSF1 inh,LGR2 inh,EBV LMP1 NFkB
Cc1[nH]nc(-c2ccc(O)c(C)c2O)c1-c1cnn(-c2ccccc2)c1,67*,0,32,29,11,0
C[C@H](CO)N1C[C@H](C)[C@@H](CN(C)Cc2ccccc2)Oc2ccc(NC(=O)CCN3CCOCC3)cc2CC1=O,nt,nt,nt,nt,-10,nt
CC(=NNC(=S)N(Cc1ccccn1)Cc1ccccn1)c1cnccn1,nt,-9,5,nt,-10,81*
CC(Oc1ccc(Cl)cc1Cl)c1nc(-c2ccc(NC(=O)c3ccccn3)cc2)no1 (stereo unspecified),nt,53*,21,nt,-10,-1
Cc1ccc2nc(NCc3ccccc3)c(C=O)c(=O)n2c1,90*,-44,-52,57,-37,-3
COc1ccc(/C=N/NC(=S)Nc2ccccc2[N+](=O)[O-])cc1O,-9,93*,86*,-3,38,-10
CCn1c(=O)cc(SCC(=O)N2CCN(c3ccccc3F)CC2)c2ccccc21,54*,-4,-17,17,nt,-8
c1ccc2c(c1)Nc1cc3ccccc3cc1S2,nt,-21,-43,-5,5,-31
O=C1Nc2ccccc2N(O)N1c1cc(-c2cccc(Cl)c2)no1,-2,8,-27,0,nt,22
CC(=O)N(C)/C=C1\Sc2ccccc2C1=O,-5,-16,29,-6,-22,-9
COc1ccc(S(=O)(=O)Nc2cccc3c2O[C@@H](CN(C)C)[C@@H](C)CN([C@@H](C)CO)C3=O)cc1,nt,nt,nt,nt,8,nt
COc1ccc(C(=O)Oc2ccc(F)cc2C(=O)/C=C/c2ccc(OC)c(OC)c2)cc1,10,26,3,1,12,2
Cc1ccc(C=Nc2ccccc2C(N)=O)cc1,66*,-16,-32,55,-53,-12
CCN1C(=NCCc2cccs2)N[C@@H](c2cccs2)C(C(=O)OC)=C1C,-69,-22,-23,-60*,nt,1
Nc1nc(=O)n(C2CC(O)C(CO)O2)cc1Cl (stereo unspecified),nt,-4,-7,nt,4,nt
Cc1cc(N)n2nc(-c3ccccc3)cc2n1,48,38,-32,27,-15,9
N#C/C(=C\C=C\c1ccccc1[N+](=O)[O-])C(=O)NC1CCCCC1,82*,82*,-29,34,nt,-77
CC(=O)Oc1ccc(/C=C2/CCc3ccccc3C2=O)cc1,19,88*,61*,-5,55*,3
Cn1c(N)c(C#N)c2c(c1=S)COC(C)(C)C2,22,1,11,0,nt,1
O=Nc1c(-c2ccccc2)[nH]n(-c2ccccc2)c1=O,98*,26,0,65,4,-6
[O-]/[N+](=C\C=C\c1ccccc1)c1ccccc1,62*,-5,-72,24,-143,-26
Cc1ccc(C)c(NC(=O)c2cccc(Oc3ccc([N+](=O)[O-])cc3Cl)c2)c1,-35,37,14,-17,-3,12
CCn1c(SCC(=O)Nc2cc(C)on2)nnc1-c1cccc(C)c1,-8,22,-35,-3,-3,-14
COc1ccc(S(=O)(=O)N(C)C[C@@H]2OCCCC[C@@H](C)Oc3ccc(NS(C)(=O)=O)cc3C(=O)N([C@@H](C)CO)C[C@H]2C)cc1,nt,nt,nt,nt,2,nt

# Screens as filed in PubChem.
